# Measured values from the supplement of paper PMC10849652.
# Targets with a hit are over-represented here; the source holds about 7,900 in all. About 0.6% of all pairs of compound and target were hits. A number with no mark means an inactive call.
# Compound: c1cn2cc(-c3ccc4cn[nH]c4c3)nc(Nc3ccc(N4CCOCC4)cc3)c2n1 [entospletinib]
# Experiment: log2 fold change, soluble protein after heating vs DMSO (PISA); higher = thermal stabilisation; K562 cells, 10 uM, 30 min; active = over 0.2 and 3.5 SD of the protein, either way, in both replicates (recomputed)
# Procedure, shortened: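 Aliquots of K562 cells (2×10^6 cells/mL) treated with 10 μM compound for 30 min were heated for 3 min over 48°C-58°C. After pooling and extraction in PBS with 0.5% NP-40 at 4°C, soluble protein from a 21,000xg, 90 min spin was quantified by TMTpro 16plex LC-MS/MS with channel sums equalised. Thermal stability is expressed against control samples, from duplicates, as a log2 fold change.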
# Sequence of UniProt Q5VZM2 (Q5VZM2 whole entry, looked up): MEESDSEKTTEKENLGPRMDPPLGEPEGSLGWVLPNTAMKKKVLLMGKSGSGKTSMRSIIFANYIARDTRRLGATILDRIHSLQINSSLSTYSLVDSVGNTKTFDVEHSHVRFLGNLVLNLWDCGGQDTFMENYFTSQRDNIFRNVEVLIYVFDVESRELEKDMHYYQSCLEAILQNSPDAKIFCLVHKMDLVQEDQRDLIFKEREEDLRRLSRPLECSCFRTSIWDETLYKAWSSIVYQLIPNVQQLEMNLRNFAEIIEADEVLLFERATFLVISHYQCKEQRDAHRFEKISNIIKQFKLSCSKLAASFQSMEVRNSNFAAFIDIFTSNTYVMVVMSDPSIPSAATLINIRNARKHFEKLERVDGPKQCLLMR
# Sequence of UniProt Q86TU7 (Q86TU7 whole entry, looked up): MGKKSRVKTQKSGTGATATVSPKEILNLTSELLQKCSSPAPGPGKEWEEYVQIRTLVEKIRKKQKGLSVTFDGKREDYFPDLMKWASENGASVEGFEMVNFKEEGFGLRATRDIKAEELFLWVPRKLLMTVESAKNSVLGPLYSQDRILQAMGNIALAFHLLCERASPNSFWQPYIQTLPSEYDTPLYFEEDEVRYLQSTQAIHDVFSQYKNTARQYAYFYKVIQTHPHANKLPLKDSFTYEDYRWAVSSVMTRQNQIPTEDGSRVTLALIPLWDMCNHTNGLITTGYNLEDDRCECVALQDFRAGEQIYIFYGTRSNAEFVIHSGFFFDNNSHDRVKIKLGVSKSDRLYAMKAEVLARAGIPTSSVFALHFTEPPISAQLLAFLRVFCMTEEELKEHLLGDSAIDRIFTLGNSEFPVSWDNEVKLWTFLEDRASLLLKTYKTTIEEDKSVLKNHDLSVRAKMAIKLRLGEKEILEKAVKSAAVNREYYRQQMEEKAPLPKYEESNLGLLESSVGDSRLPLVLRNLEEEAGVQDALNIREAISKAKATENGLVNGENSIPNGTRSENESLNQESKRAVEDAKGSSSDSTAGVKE
# Sequence of UniProt Q92878 (Q92878 whole entry, looked up): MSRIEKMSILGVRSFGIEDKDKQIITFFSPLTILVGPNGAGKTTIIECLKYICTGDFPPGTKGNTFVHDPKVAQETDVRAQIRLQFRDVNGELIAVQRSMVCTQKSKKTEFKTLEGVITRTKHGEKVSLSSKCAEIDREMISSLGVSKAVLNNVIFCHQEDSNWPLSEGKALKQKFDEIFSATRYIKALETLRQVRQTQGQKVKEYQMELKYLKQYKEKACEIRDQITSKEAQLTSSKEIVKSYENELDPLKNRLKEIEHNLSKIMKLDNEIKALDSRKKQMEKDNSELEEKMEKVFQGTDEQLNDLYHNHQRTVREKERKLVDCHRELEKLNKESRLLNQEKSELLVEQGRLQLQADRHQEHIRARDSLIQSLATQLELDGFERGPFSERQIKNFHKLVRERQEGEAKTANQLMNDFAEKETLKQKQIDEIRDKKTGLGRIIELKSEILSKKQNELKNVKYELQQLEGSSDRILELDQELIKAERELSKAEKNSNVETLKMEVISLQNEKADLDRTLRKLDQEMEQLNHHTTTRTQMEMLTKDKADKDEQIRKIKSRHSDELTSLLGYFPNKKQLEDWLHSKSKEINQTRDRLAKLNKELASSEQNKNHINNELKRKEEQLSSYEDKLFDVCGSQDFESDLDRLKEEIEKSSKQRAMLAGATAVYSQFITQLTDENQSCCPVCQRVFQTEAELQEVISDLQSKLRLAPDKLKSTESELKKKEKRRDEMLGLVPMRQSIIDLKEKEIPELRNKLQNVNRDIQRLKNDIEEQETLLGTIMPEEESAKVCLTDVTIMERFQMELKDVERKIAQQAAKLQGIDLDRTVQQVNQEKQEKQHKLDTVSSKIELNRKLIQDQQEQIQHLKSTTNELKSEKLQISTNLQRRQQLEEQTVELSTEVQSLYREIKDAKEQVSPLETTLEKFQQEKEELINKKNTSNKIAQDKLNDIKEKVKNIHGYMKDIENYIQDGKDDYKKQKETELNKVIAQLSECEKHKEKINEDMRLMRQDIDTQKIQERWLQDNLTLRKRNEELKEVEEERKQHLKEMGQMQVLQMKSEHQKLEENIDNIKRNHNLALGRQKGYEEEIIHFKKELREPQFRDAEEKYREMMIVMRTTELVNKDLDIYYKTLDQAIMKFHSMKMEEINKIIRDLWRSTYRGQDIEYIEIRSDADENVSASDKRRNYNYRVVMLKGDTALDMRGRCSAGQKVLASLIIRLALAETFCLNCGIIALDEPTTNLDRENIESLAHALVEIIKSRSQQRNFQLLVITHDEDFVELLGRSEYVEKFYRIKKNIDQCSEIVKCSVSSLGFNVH
# Sequence of UniProt Q5VUM1 (Q5VUM1 whole entry, looked up): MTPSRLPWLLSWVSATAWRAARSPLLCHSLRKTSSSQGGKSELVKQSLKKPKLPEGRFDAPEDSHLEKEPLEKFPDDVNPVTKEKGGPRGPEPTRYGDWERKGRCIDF
# Sequence of UniProt Q9NPQ8 (Q9NPQ8 whole entry, looked up): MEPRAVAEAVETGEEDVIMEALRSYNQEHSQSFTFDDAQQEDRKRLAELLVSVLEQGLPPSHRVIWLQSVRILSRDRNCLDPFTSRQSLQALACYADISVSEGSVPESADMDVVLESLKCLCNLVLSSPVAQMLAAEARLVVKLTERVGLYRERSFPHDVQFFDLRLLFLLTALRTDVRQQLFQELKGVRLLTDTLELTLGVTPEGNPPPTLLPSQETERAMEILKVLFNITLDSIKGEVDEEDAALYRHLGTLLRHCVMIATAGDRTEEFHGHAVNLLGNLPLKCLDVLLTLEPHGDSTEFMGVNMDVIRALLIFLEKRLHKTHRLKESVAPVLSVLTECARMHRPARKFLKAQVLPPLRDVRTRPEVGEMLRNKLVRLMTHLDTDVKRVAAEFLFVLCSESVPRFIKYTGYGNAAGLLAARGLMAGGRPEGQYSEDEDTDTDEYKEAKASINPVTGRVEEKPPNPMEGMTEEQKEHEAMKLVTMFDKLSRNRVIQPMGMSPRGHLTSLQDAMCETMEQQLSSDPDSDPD
# Sequence of UniProt P60903 (P60903 whole entry, looked up): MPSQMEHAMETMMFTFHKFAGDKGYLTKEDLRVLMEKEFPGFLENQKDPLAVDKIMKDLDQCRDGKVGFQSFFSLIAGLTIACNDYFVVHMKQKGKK
# Sequence of UniProt O00584 (O00584 whole entry, looked up): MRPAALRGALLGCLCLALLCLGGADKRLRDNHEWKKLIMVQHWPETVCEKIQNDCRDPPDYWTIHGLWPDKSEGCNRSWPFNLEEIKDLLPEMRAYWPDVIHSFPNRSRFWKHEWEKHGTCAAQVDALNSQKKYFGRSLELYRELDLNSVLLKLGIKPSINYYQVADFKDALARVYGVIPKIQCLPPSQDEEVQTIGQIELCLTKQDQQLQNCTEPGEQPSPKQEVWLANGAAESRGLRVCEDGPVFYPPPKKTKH
# Sequence of UniProt O95059 (O95059 whole entry, looked up): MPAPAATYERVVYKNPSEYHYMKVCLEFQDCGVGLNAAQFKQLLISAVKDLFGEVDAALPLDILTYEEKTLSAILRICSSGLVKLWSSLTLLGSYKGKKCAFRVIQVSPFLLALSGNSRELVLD
# Sequence of UniProt Q9UKM9 (Q9UKM9 whole entry, looked up): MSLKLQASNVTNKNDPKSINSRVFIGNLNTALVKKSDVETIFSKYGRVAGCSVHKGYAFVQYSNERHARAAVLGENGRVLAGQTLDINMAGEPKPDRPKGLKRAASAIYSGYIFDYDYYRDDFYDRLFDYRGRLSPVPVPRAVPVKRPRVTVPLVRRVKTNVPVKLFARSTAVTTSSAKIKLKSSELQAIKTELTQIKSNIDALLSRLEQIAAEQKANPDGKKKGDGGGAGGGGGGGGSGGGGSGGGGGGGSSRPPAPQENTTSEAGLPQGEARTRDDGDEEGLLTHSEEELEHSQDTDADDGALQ
# Sequence of UniProt A6NEQ0 (A6NEQ0 whole entry, looked up): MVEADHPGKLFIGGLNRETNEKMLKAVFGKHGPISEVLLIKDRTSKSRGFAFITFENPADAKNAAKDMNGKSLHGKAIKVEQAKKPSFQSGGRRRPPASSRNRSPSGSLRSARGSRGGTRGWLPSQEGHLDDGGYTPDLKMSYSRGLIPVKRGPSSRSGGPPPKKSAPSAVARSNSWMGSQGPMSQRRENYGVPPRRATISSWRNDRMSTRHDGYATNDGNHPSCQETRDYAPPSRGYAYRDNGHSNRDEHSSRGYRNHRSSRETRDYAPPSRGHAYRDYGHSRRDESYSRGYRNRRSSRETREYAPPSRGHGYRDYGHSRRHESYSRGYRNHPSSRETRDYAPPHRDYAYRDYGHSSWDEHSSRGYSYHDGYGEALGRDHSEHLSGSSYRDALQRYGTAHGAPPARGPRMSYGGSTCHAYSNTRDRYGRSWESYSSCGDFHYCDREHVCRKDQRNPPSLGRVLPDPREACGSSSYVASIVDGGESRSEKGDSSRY
row,Target,log2 fold change
1,RBMY1E (UniProt A6NEQ0),-0.057
2,RSL1D1 (UniProt O76021),0.01
3,RALY (UniProt Q9UKM9),-0.001
4,RAD50 isoform 2 (UniProt Q92878),-0.02
5,RPS5 (UniProt P46782),0.037
6,SDHAF4 (UniProt Q5VUM1),-0.018
7,RIC8A isoform 3 (UniProt Q9NPQ8),0.095
8,S100A10 (UniProt P60903),-0.102
9,SETD3 (UniProt Q86TU7),0.001
10,RRAGB (UniProt Q5VZM2),-0.04
11,RPP14 (UniProt O95059),-0.066
12,RNASET2 (UniProt O00584),0.05
13,RPS27A (UniProt P62979),0.222
